Molecules are shown by their SMILES.

Assay [1] concerns the target T1, Serine/threonine-protein kinase TBK1 (Homo sapiens) (UniProt Q9UHD2).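 Also: values are mean inhibition of TBK1, screened as part of the GSK published kinase inhibitor set.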
T1 sequence (whole entry): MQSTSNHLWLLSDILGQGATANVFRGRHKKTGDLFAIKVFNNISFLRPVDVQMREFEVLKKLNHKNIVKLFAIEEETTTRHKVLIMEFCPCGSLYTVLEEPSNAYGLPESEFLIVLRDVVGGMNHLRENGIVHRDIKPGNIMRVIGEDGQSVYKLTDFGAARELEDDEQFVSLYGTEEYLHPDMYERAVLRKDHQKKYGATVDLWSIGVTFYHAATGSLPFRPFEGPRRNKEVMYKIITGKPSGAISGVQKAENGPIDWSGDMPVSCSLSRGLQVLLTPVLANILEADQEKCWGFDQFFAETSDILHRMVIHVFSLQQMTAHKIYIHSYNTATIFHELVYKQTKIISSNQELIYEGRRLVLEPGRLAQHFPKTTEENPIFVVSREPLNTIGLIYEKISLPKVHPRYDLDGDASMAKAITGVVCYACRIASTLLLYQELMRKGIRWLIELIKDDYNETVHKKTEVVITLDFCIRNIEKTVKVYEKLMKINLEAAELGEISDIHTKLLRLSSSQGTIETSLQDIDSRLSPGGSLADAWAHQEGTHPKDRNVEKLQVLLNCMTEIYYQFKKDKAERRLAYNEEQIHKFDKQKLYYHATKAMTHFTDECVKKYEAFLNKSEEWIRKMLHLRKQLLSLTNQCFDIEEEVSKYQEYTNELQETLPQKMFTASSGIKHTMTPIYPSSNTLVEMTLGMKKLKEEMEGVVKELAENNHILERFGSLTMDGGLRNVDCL
The settings on record: at 1 µM.

Assay [2] deals with T2, Testis-specific serine/threonine-protein kinase 1 (Homo sapiens) (UniProt Q9BXA7).
T2 sequence (whole entry): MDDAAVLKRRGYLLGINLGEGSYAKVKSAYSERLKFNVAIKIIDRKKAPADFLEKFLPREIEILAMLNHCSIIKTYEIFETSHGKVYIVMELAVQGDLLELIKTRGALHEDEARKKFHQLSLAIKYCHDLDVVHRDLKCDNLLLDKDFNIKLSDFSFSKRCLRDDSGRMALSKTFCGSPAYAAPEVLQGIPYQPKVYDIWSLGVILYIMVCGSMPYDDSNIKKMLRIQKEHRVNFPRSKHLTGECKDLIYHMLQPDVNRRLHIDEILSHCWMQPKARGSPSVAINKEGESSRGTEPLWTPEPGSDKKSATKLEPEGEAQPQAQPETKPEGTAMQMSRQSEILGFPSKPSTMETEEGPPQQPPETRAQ
Particulars: at 0.1 µM.

Assay [3] concerns the target T2, Testis-specific serine/threonine-protein kinase 1 (Homo sapiens). Particulars: at 1 µM.
The target of assay [4] is T3, Testis-specific serine/threonine-protein kinase 2 (Homo sapiens) (UniProt Q96PF2).
T3 sequence (whole entry): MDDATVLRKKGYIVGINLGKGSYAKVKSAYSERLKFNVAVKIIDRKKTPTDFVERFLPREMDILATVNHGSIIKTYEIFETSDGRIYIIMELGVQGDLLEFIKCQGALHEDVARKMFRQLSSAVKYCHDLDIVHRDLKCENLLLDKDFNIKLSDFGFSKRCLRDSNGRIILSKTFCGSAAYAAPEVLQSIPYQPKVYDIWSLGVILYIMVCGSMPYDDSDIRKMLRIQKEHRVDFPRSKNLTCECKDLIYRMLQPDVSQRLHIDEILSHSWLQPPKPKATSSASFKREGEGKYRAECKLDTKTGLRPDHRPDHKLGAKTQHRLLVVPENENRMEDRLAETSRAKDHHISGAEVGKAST
Particulars: at 0.1 µM.

Assay [5] addresses T3, Testis-specific serine/threonine-protein kinase 2 (Homo sapiens). Particulars: at 1 µM.
For assay [6], the target named is Casein kinase I isoform alpha (Homo sapiens) (UniProt P48729). The settings on record: at 0.1 µM.
Chain of Casein kinase I isoform alpha (Homo sapiens) (P48729 2-337 limits assumed): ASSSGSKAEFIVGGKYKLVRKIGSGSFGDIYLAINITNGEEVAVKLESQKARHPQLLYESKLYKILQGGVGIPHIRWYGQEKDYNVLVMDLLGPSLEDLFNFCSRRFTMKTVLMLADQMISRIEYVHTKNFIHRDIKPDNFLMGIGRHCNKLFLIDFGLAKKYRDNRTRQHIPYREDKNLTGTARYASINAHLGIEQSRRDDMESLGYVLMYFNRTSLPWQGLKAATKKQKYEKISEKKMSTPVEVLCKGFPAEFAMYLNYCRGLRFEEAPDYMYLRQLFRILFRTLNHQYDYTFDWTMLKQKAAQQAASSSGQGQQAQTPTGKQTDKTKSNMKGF
For assay [7] the target is unchanged. The settings on record: at 1 µM.
The target in assay [8] is Casein kinase I isoform gamma-1 (Homo sapiens) (UniProt Q9HCP0). The settings on record: at 0.1 µM.
Chain of Casein kinase I isoform gamma-1 (Homo sapiens) (Q9HCP0 whole entry, looked up, canonical isoform): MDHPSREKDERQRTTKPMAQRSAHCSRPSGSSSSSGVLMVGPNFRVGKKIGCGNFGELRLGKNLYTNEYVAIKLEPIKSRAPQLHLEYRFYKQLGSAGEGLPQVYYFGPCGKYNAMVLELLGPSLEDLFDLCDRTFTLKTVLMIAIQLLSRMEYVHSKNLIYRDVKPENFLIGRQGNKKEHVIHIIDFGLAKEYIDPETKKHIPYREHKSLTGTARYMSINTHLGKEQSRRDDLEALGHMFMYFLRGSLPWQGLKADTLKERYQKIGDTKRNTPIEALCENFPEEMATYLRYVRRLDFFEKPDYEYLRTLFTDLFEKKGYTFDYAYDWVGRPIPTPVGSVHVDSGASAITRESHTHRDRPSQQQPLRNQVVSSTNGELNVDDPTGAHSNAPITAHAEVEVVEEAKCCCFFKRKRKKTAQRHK
Assay [9] shares this target. The settings on record: at 1 µM.
Assay [10] has as its target Casein kinase I isoform gamma-2 (Homo sapiens) (UniProt P78368). The settings on record: at 0.1 µM.
For assay [11] the target is unchanged. Particulars: at 1 µM.
For assay [12], the target named is Casein kinase I isoform gamma-3 (Homo sapiens) (UniProt Q9Y6M4). The settings on record: at 0.1 µM.
Chain of Casein kinase I isoform gamma-3 (Homo sapiens) (Q9Y6M4 whole entry, looked up, canonical isoform): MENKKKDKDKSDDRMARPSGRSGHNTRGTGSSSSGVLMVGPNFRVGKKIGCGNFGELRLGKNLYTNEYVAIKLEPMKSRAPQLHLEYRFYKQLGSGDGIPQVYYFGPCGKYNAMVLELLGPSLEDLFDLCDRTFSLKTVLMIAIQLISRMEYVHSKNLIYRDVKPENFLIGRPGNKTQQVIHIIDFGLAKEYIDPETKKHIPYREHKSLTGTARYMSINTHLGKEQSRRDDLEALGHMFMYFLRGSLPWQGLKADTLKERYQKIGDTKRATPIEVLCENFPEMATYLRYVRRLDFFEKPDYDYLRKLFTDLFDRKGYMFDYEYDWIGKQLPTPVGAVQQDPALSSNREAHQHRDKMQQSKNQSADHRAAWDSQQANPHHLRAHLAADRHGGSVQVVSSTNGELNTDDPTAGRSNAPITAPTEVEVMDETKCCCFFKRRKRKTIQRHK
Assay [13] has the same target. The settings on record: at 1 µM.
For assay [14], the target named is Cyclin-dependent kinase 1 (Homo sapiens) (UniProt P06493). The settings on record: at 0.1 µM.
Chain of Cyclin-dependent kinase 1 (Homo sapiens) (P06493 whole entry, looked up): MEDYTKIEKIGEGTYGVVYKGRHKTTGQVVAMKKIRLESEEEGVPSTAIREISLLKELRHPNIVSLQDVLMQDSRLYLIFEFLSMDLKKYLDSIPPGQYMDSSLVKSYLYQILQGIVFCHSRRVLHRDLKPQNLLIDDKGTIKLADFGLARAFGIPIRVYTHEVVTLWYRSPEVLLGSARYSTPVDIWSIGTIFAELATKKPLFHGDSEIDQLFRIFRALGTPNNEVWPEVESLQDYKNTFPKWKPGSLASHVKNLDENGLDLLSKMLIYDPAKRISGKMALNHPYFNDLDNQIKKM
The target is the same in assay [15]. The settings on record: at 1 µM.
Assay [16] deals with Cyclin-dependent kinase 2 (Homo sapiens) (UniProt P24941). The settings on record: at 0.1 µM.
Assay [17] has the same target. Particulars: at 1 µM.
The target is the same in assay [18]. The settings on record: at 0.1 µM. This is another data set of the same source.
Assay [19] has the same target. The settings on record: at 1 µM. This is another data set of the same source.
For assay [20], the target named is CDK3/Cyclin E (Homo sapiens) (UniProt P24864+Q00526). The settings on record: at 0.1 µM.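 Also: reported percentages are mean inhibition values.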
Chain of CDK3/Cyclin E (Homo sapiens) (P24864 whole entry, looked up): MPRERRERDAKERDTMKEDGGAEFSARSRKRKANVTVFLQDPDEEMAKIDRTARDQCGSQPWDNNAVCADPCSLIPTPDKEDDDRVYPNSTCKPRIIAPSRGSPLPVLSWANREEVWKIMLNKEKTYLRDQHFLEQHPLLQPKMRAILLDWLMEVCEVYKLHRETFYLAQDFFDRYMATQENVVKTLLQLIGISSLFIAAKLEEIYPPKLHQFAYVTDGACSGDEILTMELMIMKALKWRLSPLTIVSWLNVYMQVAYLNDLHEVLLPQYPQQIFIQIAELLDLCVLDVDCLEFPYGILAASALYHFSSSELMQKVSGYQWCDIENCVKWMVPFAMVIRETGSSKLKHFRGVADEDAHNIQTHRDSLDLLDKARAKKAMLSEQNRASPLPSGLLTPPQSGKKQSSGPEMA
Chain of CDK3/Cyclin E (Homo sapiens) (Q00526 whole entry, looked up): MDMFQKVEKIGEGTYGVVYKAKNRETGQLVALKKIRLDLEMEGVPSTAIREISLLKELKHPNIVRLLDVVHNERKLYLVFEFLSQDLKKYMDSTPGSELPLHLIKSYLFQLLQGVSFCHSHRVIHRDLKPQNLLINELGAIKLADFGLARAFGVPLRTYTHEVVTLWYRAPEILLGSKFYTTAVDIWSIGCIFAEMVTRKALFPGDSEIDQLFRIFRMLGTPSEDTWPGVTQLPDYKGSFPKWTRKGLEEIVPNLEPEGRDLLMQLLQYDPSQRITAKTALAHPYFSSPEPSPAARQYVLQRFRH

Chain of Casein kinase I isoform gamma-2 (Homo sapiens) (P78368 whole entry, looked up, canonical isoform): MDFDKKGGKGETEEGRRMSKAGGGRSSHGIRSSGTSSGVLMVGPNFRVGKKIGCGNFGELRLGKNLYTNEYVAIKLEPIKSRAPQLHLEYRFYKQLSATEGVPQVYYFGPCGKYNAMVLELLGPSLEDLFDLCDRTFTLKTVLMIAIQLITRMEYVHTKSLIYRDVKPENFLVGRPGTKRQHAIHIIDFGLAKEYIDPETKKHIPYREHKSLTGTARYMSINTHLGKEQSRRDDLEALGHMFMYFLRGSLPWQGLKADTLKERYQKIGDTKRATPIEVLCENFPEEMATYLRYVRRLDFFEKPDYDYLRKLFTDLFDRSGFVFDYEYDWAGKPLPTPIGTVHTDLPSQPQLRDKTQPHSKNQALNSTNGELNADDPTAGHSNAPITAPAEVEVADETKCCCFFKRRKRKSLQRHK

As for `C[C@@H](Oc1cc(-n2cnc3ccc(OCC4CCN(C)CC4)cc32)sc1C(N)=O)c1ccccc1C(F)(F)F`, the inhibition in assay [1] is -1.33%; in assay [2] it was 1.47%; in [3], 22.4%; in assay [4], -1.17%; in assay [5], -0.35%; in assay [6] it was -4.16%. The inhibition in assay [7] is -1.43%; in assay [8], -1.72%; in assay [9], -1.25%; in assay [10] it was -1.74%; in assay [11] it was -3.37%; in assay [12], -1.08%. Besides, the inhibition in [13] was -3.59%; in assay [14], 2.12%; in assay [15], 3.02%; in assay [16], -0.78%; in [17], 2.52%; in assay [18], -0.93%. Also, the inhibition in [19] is 0.83%; in assay [20] it was -1.54%.
With `Nc1nccc(-c2c(-c3ccc(F)cc3)ncn2CCCN2CCOCC2)n1`, the inhibition was found to be 4.85% in assay [1]; 3.5% in assay [2]; 3.45% in assay [3]; 2.07% in assay [4]; 2.83% in assay [5]; 6.3% in [6]. Further, the inhibition in assay [7] came to 27.3%; in [8], 3.45%; in assay [9], 5.49%; in assay [10] it was 2.84%; in [11], 4.12%; in [12], 3.31%. Also, the inhibition in assay [13] was 6.54%; in assay [14], 0.36%; in [15] it was 2.84%; in assay [16] it was 1.82%; in assay [17], -4.06%; in assay [18] it was 2.73%. Moreover, the inhibition came to 2.71% in [19] and 4.59% in assay [20].
On to `COc1cc2ncnc(Nc3ccc4c(cnn4Cc4ccccc4)c3)c2cc1OC`, for which the inhibition in assay [1] amounted to 1.45%; in assay [2], 2.62%; in assay [3], 3.63%; in assay [4], 0.21%; in assay [5], 0.75%; in [6] it was 1.02%. Besides, the inhibition worked out at 1.16% in assay [7]; 1.64% in assay [8]; 2.33% in [9]; 1.06% in assay [10]; 2.98% in [11]; 0.8% in assay [12]. Also, the inhibition is 1.75% in assay [13]; 2.61% in [14]; 6.2% in assay [15]; 4.41% in assay [16]; 2.68% in assay [17]; 6.35% in assay [18]. Moreover, the inhibition in [19] was 7.13%; in [20], -0.7%.
Take `CCCN1CCCC(c2ccc(Nc3nc(Nc4cc(F)ccc4C(N)=O)c4cc[nH]c4n3)c(OC)c2)C1` (stereo not given): the inhibition in assay [1] is 11.5%; in assay [2] it was 81%; in assay [3] it was 92.6%; in [4], 62.5%; in [5], 86%; in assay [6], 44.3%. In addition, the inhibition in assay [7] is 78.5%; in assay [8], 36.1%; in assay [9], 78%; in assay [10], 29.6%; in [11], 78.6%; in assay [12] it was 44.3%. Also, the inhibition in assay [13] worked out at 83.5%; in [14] it was 0.12%; in assay [15], 2.76%; in [16] it was 2.13%; in assay [17], 10.8%; in assay [18] it was 3.57%. Also, the values for the inhibition in [19] and in assay [20] were 8.67% and 4.8%, respectively.
`O=C1Nc2ccc(-c3cccnc3)cc2C1=Cc1cc(Br)c(O)c(Br)c1`: the inhibition in assay [1] is 7.51%; in [2] it was 2.68%; in assay [3], 1.29%; in assay [4], 0.55%; in assay [5] it was -0.14%; in assay [6], 6.06%. The inhibition in assay [7] was found to be 3.87%; in assay [8], 4.05%; in assay [9], 4.74%; in assay [10], 2.62%; in assay [11] it was 4.44%; in assay [12], 3.31%. For the same compound, the inhibition is 3.74% in assay [13]; -0.12% in [14]; 1.23% in assay [15]; 2.18% in assay [16]; 1.15% in assay [17]; 3.46% in [18]. Besides, the values for the inhibition in assay [19] and in assay [20] were 5.04% and 0.27%, respectively.
Turning to `FC(F)(F)c1ccc(-c2nn3ncccc3c2-c2ccnc(Nc3ccc4c(c3)OCCO4)n2)cc1`, the inhibition in assay [1] was 4.67%; in assay [2], 1.27%; in [3], 4.75%; in assay [4], 2.11%; in assay [5], 5.84%; in [6], 9.84%. The inhibition in [7] is 4.54%; in [8], -0.1%; in assay [9], 0.59%; in assay [10], 0.52%; in [11], 0.81%; in [12], 0.18%. In addition, the inhibition was 1.72% in assay [13]; 5.01% in [14]; 4.37% in assay [15]; 1.49% in assay [16]; -1.87% in [17]; 5.4% in assay [18]. Moreover, the inhibition in [19] is 5.36%; in assay [20], 7.17%.
In the case of `Cc1cc(O)cc(C)c1/C=C/c1cncc(C(=O)N(C)C)c1`, the inhibition was 4.11% in assay [1]; 4.05% in assay [2]; 0.84% in [3]; 2.08% in assay [4]; 0.19% in assay [5]; 1.94% in [6]. Besides, the inhibition in assay [7] turned out to be 3.01%; in [8], 1.26%; in assay [9], 1.95%; in [10], 1.03%; in assay [11], 3.24%; in [12], 0.86%. In addition, the inhibition in assay [13] was -0.84%; in assay [14], 1.02%; in assay [15], 5.98%; in assay [16], 2.51%; in assay [17], 0.67%; in [18] it was 1.36%. Moreover, the results for the inhibition in [19] and in assay [20] were 4.91% and 1.4%, respectively.

Broadly, the inhibition is the change of the read-out against control, counted positive when it falls.

Source of the values: ChEMBL document CHEMBL1961873, “Compounds: GSK PKIS; Assays: Nanosyn kinase panel” (2012).
